# Laboratory results: PubChem BioAssay (NCATS)
# Results filed as inconclusive are left out. Unmarked numbers belong to inactive results. Active and inactive are the calls of the source. The call rests on the fitted dose curve; in most records, active means well fitted inhibition curve with a large enough effect; inconclusive means small, poorly fitted or top-dose-only effect; inactive means flat fitted curve, though single readings scatter.
# How the values were obtained:
# CRL-7250 = normal cell line; assay: Cytotoxic Profiling of Annotated Libraries Using Quantitative High-Throughput Screening (AID 1296008); details: Five cell lines viability, CellTiter-Glo ATP luminescence, 48-72 h; max response: hits give low values; on max response: on the % scale 0 is the no-effect control and ±100 the full control effect
# In short: (§1)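 Compounds were pin-transferred onto cells and incubated 48 or 72 hr at 37 degree Celsius, 95% humidity. CellTiter-Glo was added, plates sat 10 min at room temperature, then ATP-coupled luminescence was imaged as the viability read-out.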
# HEK293 = assay: as above; details: Five cell lines viability, CellTiter-Glo ATP luminescence, 48-72 h; max response: hits give low values
# In short: as §1
# PC15 = assay: qHTS profiling for inhibitors of Plasmodium falciparum proliferation (AID 504749); details: P. falciparum in erythrocytes, SYBR Green DNA, 72 h
# In short: (§2)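 Parasite proliferation within erythrocytes, 72 h exposure. Endpoint: SYBR Green I fluorescence after overnight lysis at room temperature. Controls: 0.29 uM artemisinin, DMSO.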
# PC26 = assay: as above; details: P. falciparum in erythrocytes, SYBR Green DNA, 72 h
# In short: as §2
# SC27B = assay: as above; details: P. falciparum in erythrocytes, SYBR Green DNA, 72 h
# In short: as §2
# TAB109 = assay: as above; details: P. falciparum in erythrocytes, SYBR Green DNA, 72 h
# In short: as §2
# TAB113 = assay: as above; details: P. falciparum in erythrocytes, SYBR Green DNA, 72 h
# In short: as §2
# TAB165 = assay: as above; details: P. falciparum in erythrocytes, SYBR Green DNA, 72 h
# In short: as §2
# W2 = assay: as above; details: P. falciparum in erythrocytes, SYBR Green DNA, 72 h
# In short: as §2
# PC49 = assay: as above; details: P. falciparum in erythrocytes, SYBR Green DNA, 72 h
# In short: as §2
# Further: nearly all actives have a fitted effect of over 60% in size.
# Potency means the concentration at half of the fitted maximal effect.
smiles,measurement,setting,value
CC1(C)CC[C@]2(C(=O)O)CC[C@]3(C)C(=CCC4[C@@]5(C)C[C@@H](O)[C@H](O)C(C)(C)C5CC[C@]43C)C2C1 (stereo not given in full),outcome,CRL-7250,inactive
same,outcome,HEK293,inactive
C=C1CCC2C(C)(C)C(O)CCC2(C)C1CCC(C)CCO (stereo not given),max response,CRL-7250,-1.18%
same,Potency,HEK293,11400 nM (active)
COc1cc(C2Oc3c(OC)cc(CCCO)cc3C2CO)ccc1O[C@H]1O[C@H](C)[C@@H](O)[C@H](O)[C@@H]1O (stereo not given in full),outcome,CRL-7250,inactive
same,max response,HEK293,-0.663%
CC1=C2C3OC(=O)C(C)C3(O)CCC2(C)CCC1O (stereo not given),max response,CRL-7250,-5.4%
same,max response,HEK293,-8.27%
O=S(=O)(c1ccccc1)c1cnc2c(N3CCNCC3)cccc2c1,max response,CRL-7250,1.33%
same,max response,HEK293,-8.82%
OC[C@H]1O[C@@H](O[C@H]2[C@H](OCc3ccccc3)O[C@H](CO[C@@H]3OC[C@@H](O)[C@H](O)[C@H]3O)[C@@H](O)[C@@H]2O)[C@H](O)[C@@H](O)[C@@H]1O,max response,CRL-7250,-6.77%
same,max response,HEK293,0.36%
CC(C)(O)C1CCC(C)(C2CCC3(C)C4CCC5C(C)(C(=O)OC6OC(CO)C(O)C(O)C6O)C(O)CC(O)C56CC46CCC23C)O1 (stereo not given),outcome,CRL-7250,inactive
same,max response,HEK293,0.689%
CC(C)CN(C[C@@H](O)[C@H](Cc1ccccc1)NC(=O)O[C@@H]1CO[C@H]2OCC[C@H]21)S(=O)(=O)c1ccc(N)cc1,max response,CRL-7250,4.36%
same,max response,HEK293,-6.82%
C[C@@H]1O[C@@H](O[C@H]2[C@@H]3C=CO[C@@H](O[C@@H]4O[C@H](CO)[C@@H](O)[C@H](O)[C@H]4O)[C@@H]3[C@@]3(CO)O[C@@H]23)[C@H](OC(=O)/C=C/c2ccc(O)c(O)c2)[C@H](O)[C@H]1O,outcome,CRL-7250,inactive
same,max response,HEK293,-5.61%
COC(=O)C[C@H]1C(C)(C)[C@H](OC(=O)C(C)C)[C@@]2(O)C(=O)[C@]1(C)C1CC[C@]3(C)C(CC(=O)O[C@H]3c3ccoc3)[C@]13O[C@@H]32 (stereo not given in full),outcome,CRL-7250,inactive
same,max response,HEK293,-5.5%
O=C(N/N=C/c1ccc(O)c(O)c1)c1cc2ccccc2cc1O,max response,CRL-7250,-27.6%
same,outcome,HEK293,inactive
C=CC(C)(C)c1[nH]c2ccccc2c1C[C@@H]1NC(=O)[C@H](Cc2c[nH]c3ccccc23)NC1=O,max response,CRL-7250,3.43%
same,max response,HEK293,-1.95%
C[C@@H]1CC[C@]2(C(=O)O)CC[C@]3(C)C(=CCC4[C@@]5(C)CC[C@H](O)C(C)(C)C5C(O)C[C@]43C)[C@@H]2[C@]1(C)O (stereo not given in full),max response,CRL-7250,-5.69%
same,max response,HEK293,4.01%
C[C@@H]1C(=O)O[C@H]2C[C@]34[C@H]5C[C@@H](C(C)(C)C)[C@]36[C@@H](OC(=O)[C@H]6O)O[C@]4(C(=O)O5)[C@]21O,max response,CRL-7250,-0.0261%
same,max response,HEK293,-44.8%
COc1cc2nc(N3CCC(N4CCCCC4)CC3)nc(NC3CCCCCC3)c2cc1OC,Potency,CRL-7250,16400 nM (active)
same,Potency,HEK293,5170 nM (active)
CC[C@]1(O)CC2CN(CCc3c([nH]c4ccccc34)[C@@](C(=O)OC)(c3cc4c(cc3OC)N(C)[C@H]3[C@@](O)(C(=O)OC)[C@H](OC(C)=O)[C@]5(CC)C=CCN6CC[C@]43[C@@H]65)C2)C1 (stereo not given in full),Potency,PC15,5010 nM (active)
same,Potency,PC26,1690 nM (active)
same,Potency,SC27B,3550 nM (active)
same,Potency,TAB109,1000 nM (active)
same,Potency,TAB113,3980 nM (active)
same,Potency,TAB165,2000 nM (active)
same,Potency,W2,478 nM (active)
CC(=O)O[C@H]1C(=O)[C@@]2(C)[C@H]([C@H](OC(=O)c3ccccc3)[C@]3(O)C[C@H](OC(=O)[C@H](O)[C@@H](NC(=O)c4ccccc4)c4ccccc4)C(C)=C1C3(C)C)[C@]1(OC(C)=O)CO[C@@H]1C[C@@H]2O,Potency,PC15,1410 nM (active)
same,Potency,PC26,536 nM (active)
same,Potency,PC49,2000 nM (active)
same,Potency,SC27B,1260 nM (active)
same,Potency,TAB109,355 nM (active)
same,Potency,TAB113,1260 nM (active)
same,Potency,TAB165,282 nM (active)
same,Potency,W2,169 nM (active)
